Values joined by “and” are separate entries in the source; they are usually repeats but may differ in a detail not shown here. Identical values can stand only once. Compounds without any hit were thinned out: in the full panel of roughly 83,000, 20% have a hit.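 In brief: 96-well plates, 48 h treatment, single concentration, percent growth endpoint.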 Unmarked numbers belong to inactive results. Active and inactive are the calls of the source. How the source made its calls: active means growth percent below 10; inactive means the rest.

For the experiment, the system named is MDA-MB-468 breast. The experiment can be described thus: NCI-60 one-dose screen, 48 h (100 = growth as untreated, 0 = no growth, -100 = all killed). The settings on record: 10 µM unless noted.
Turning to `COc1ccc(NC(=O)CCl)cc1`, the growth is 73.6%.

In the case of `O=C(CCC(=O)N/N=C/c1ccccc1O)N/N=C/c1ccccc1O`, the growth is 62.8%.

For `O=C1/C(=C\c2cccn2Cc2ccccc2)c2ccccc2N1c1c(Cl)cccc1Cl`, the growth was -77.5% (active).

With `CN1CCN(Cc2ccc(NC(=O)c3cncc(C#Cc4cncc5ncccc45)c3)cc2C(F)(F)F)CC1`, the growth was 43.5%.

On to `CC(c1ccccc1)N1C(=O)/C(=C/c2csc(C#N)n2)SC1=S` (stereo not given), for which the growth is 63.5%.

As to `C=C(C)[C@@H]1CC[C@]2(C(=O)O)CC[C@]3(C)[C@H](CC[C@@H]4[C@@]5(C)C[C@@H](CC#Cc6ccc(Cl)cc6)C(=O)C(C)(C)[C@@H]5CC[C@]43C)[C@@H]12`, the growth is 16.9%.

For `CN(C)c1ccc(/C=C\c2ccnc3ccccc23)cc1`, the growth was 31.2%.

Regarding `CC(=O)Oc1ccc(Cl)cc1CN(C(C)=O)C1CCCCC1`, the growth was 101%.

In the case of `COc1cc(-c2nc(-c3ccccc3)[nH]c2-c2ccnc(NCCCNS(=O)(=O)c3ccc(C(F)(F)F)cc3)n2)ccc1Cl`, the growth was 14% and 41.9%.

In the case of `Fc1ccc([I+]c2ccc(F)cc2)cc1`, the growth was 30%.

With `CCCOc1ccc2c(c1)CC[C@@H]1[C@@H]2CC[C@@]2(C)[C@H]1CC[C@]2(C)O`, the growth is 59.8%.

`O=c1[nH]c(-c2ccccc2)nc(CN2CCCCC2)c1O`: the growth was 111%.

Regarding `O=C(O)CCCCCCCCCCCCCCC(=O)O`, the growth is 95.6%.

As for `Cc1ccc(N)cc1F`, the growth is 100%.

Turning to `CCCCCCCCCCCCCCCCCCNCc1ccc(Cl)cc1`, the growth is -71.9% (active).

The record behind these values is PubChem BioAssay (NCI).
